Assay results published in publication PMC4336329 (PLoS ONE, 2015).
In all, about 310,000 compounds went through this assay and about 2,200 (0.71%) showed an effect of 50% or more. Effects have a minus sign here. For the sample, strong results were picked, then their nearest neighbours and some compounds at random.

Biological target: human ether-à-go-go-related gene (hERG) potassium channel (human, UniProt Q12809)
Assay: primary screen, population patch clamp on CHO cells stably expressing hERG; higher = less effect of the substance

Chain of human ether-à-go-go-related gene (hERG) potassium channel (Q12809 whole entry, looked up): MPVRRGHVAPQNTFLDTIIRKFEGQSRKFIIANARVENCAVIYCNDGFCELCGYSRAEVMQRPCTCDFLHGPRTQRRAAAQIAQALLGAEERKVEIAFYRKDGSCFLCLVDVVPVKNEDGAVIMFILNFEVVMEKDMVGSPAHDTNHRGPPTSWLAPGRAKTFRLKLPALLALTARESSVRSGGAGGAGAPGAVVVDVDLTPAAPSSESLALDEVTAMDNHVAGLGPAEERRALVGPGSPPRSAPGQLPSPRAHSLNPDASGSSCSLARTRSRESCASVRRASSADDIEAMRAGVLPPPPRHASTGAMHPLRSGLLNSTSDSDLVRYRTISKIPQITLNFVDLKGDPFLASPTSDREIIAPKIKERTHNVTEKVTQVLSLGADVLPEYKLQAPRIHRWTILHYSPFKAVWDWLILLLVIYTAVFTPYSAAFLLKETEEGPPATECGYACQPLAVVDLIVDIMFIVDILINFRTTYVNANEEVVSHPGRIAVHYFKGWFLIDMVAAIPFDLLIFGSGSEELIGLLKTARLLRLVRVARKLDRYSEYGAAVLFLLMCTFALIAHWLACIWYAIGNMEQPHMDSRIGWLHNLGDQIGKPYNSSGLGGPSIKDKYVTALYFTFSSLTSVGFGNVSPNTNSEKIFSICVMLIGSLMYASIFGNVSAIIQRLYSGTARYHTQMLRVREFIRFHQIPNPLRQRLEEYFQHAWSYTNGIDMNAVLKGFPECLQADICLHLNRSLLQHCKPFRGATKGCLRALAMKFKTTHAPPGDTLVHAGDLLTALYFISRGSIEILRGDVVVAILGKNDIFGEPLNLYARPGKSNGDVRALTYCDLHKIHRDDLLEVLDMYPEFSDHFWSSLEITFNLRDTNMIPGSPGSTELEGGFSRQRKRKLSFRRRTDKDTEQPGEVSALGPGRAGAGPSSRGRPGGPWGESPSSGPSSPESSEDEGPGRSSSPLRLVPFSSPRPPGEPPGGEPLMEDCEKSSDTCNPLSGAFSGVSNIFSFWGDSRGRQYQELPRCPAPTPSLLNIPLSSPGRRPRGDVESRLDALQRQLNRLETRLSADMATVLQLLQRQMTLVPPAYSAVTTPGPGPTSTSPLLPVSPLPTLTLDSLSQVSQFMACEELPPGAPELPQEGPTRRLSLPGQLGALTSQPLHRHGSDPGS

Row | Compound | hERG current change (%, negative = inhibition) at 1uM
1 | CCNC(=O)c1ccc(NC(=O)CC2SC(N3CCCCC3)=NC2=O)cc1 (stereo not drawn) | -1.11%
2 | Cc1cccc(OCC(=O)N2CCOCC2)c1 | 17.1%
3 | CCCCCCn1c(N2CCN(c3ccccc3)CC2)nc2c1c(=O)[nH]c(=O)n2C | -20.5%
4 | CCOC(=O)C1(CCCc2ccccc2)CCN(CCCn2cccn2)CC1 | -84.6%
5 | O=[N+]([O-])c1ccc(S(=O)(=O)N(CC(O)CN2CCCCC2)c2ccccc2)cc1 (stereo not drawn) | -80.4%
6 | Cc1ccc(C(=O)CSc2nnc(COc3ccc(C#N)cc3)n2-c2ccccc2)cc1 | 11.8%
7 | COc1ccc(NC(=O)N2CCC(Cc3ccccc3)CC2)cc1 | 6.74%
8 | CCOc1ccc(NC(=O)COc2ccc3c(c2)OCO3)cc1 | 7.57%
9 | COc1ccc(CC2(CO)CCN(C(C)COc3ccccc3)CC2)cc1 (stereo not drawn) | -68.4%
10 | COCCn1c(C)cc(C(=O)CSc2nnnn2C2CCCC2)c1C | -58.4%
11 | COc1cc2nc(CN3CCOCC3)n(CC(=O)NCC(F)(F)F)c(=O)c2cc1OC | 11.5%
12 | CC(=O)c1ccc(Nc2c3c(c(C#N)c4nc5ccccc5n24)CCC3)cc1 | -67%
13 | COc1cccc(C2CNC3(CCCC(C)C3)c3[nH]c4ccccc4c32)c1OC.Cl (stereo not drawn) | 8.05%
14 | O=C(NCCN1CCN(C(=O)c2ccc([N+](=O)[O-])cc2)CC1)C(=O)NCc1ccccc1 | -85.9%
15 | COCCCN1CCN(c2nnc3n2-c2sc(Br)cc2C(c2ccccc2Cl)=NC3)CC1.CS(=O)(=O)O | -11.9%
16 | CCCCC(O)(CCN1CCOCC1)c1ccc(Cl)cc1.Cl (stereo not drawn) | -51.3%
17 | COCCCn1c(=NC(=O)c2ccncc2)c(C#N)cc2c(=O)n3cccc(C)c3nc21 | -53.3%
18 | O=C(CN1CCOCC1)Nc1ccc(Br)cc1C(=O)c1ccccc1 | -3.67%
19 | Cc1ccc(CS(=O)(=O)CCC(=O)NCCC(C)C)cc1 | 6.06%
20 | COC(=O)CN1C(=O)Nc2ccc(Cl)cc2C1c1ccccc1 (stereo not drawn) | 22.6%
21 | COc1ccccc1N(CC(=O)NC1CCCC1)C(=O)CCC(=O)Nc1cc(C)on1 | 8.06%
22 | CCCCNC(=O)c1cc2c(=O)n3cccc(C)c3nc2n(Cc2ccccc2)c1=N | -80.7%
23 | CCOCC(=O)Nc1c(C(=O)N2CCN(c3ncccn3)CC2)oc2ccccc12 | 5.42%

Row | Compound | hERG current change (%, negative = inhibition) at 1uM
24 | O=C(O)C(=O)O.O=C(c1ccccc1)N1CCN(Cc2ccccc2)CC1 | 2.81%
25 | CC1CC(C)CN(C(=O)c2cc3cc(Br)cc(Br)c3o2)C1 (stereo not drawn) | 11.6%
26 | Cc1ccccc1CN1C[C@@H]2C[C@@H](c3cn[nH]c3-c3ccc(F)cc3)N3CCC[C@@]23C1=O | -12.9%
27 | Cc1ccc(C(=O)C(C)OC(=O)c2ccccc2[N+](=O)[O-])cc1 (stereo not drawn) | 8%
28 | CCC12CCCN3CCc4c(n(c5ccccc45)C(O)(C(=O)OC)C1)C32 (stereo not drawn) | -2.18%
29 | CCN(CC)CCCN(C(=O)c1ccc(OC)cc1)c1nc(-c2ccc(OC)cc2)cs1 | -15.5%
30 | Cc1cc(C(=O)OCC(=O)N2C(C)CCCC2C)c(C)o1 (stereo not drawn) | 9.75%
31 | COc1cc(CCC(=O)OCC(=O)Nc2ccc(F)c(F)c2)cc(OC)c1OC | 3.59%
32 | COc1ccc(N2CCN(C(=O)c3ccc(C)c(NC(=O)c4ccco4)c3)CC2)cc1 | -53.7%
33 | Cc1cc(C)cc(NC(=O)CCN2CCOCC2)c1 | 7.44%
34 | CCCCOc1ccc(CSC2=NCCN2)cc1[N+](=O)[O-].Cl | -22.3%
35 | O=C(O)C1CCC(=O)N1C1c2ccccc2Oc2ccccc21 (stereo not drawn) | 7.76%
36 | Cc1cc(Cn2nnc3ccccc32)c(O)c(C(C)(C)C)c1 | 23.6%
37 | CC(C)n1c(N2CCN(CC(=O)NCc3cccs3)CC2)nc2ccccc21 | -30.9%
38 | O=C1C=C(NCc2ccc3c(c2)OCO3)CC(c2ccccc2)C1 (stereo not drawn) | -81.9%
39 | O=C(CN1CCCCC1)Nc1ccccc1-c1ccccc1 | 14.4%
40 | CCN(CC)S(=O)(=O)c1ccc(Cl)c(C(=O)Nc2nncs2)c1 | 15.1%
41 | Cc1ccc(NCCC(=O)c2cccs2)cc1C | 5.33%
42 | O=C(CCNS(=O)(=O)c1ccc(Cl)cc1)N1CCN(Cc2ccccc2)CC1 | -16.1%
43 | O=C(NCc1n[nH]c(=S)n1-c1cccc(Cl)c1)c1ccc(S(=O)(=O)N2CCCCC2)cc1 | 13.6%
44 | COc1cccc(OC)c1OCCCN1CCC(Cc2ccccc2)CC1.O=C(O)C(=O)O | -79.3%
45 | CC[C@]12CCCN3CCc4c(n(c5ccccc45)C(=O)C1)C32 (stereo partly drawn) | -50.5%
46 | N=c1c(C(=O)NC2CCCC2)cc2c(=O)n3ccccc3nc2n1CCN1CCOCC1 | -94.2%

Row | Compound | hERG current change (%, negative = inhibition) at 1uM
47 | COc1ccc(OC)c(C(=O)c2coc3ccc(O)c(CN(C)C)c23)c1.Cl | 9.87%
48 | CCOC(=O)C1(CCCc2ccccc2)CCN(C2CCC2)CC1 | -57.1%
49 | CC(=O)N1CCN(C(=S)NC(=O)c2ccc(S(=O)(=O)N3CCOCC3)cc2)CC1 | 13.2%
50 | CC1Sc2n(c3ccccc3[n+]2C)N=C1c1ccccc1.[Br-] (stereo not drawn) | -16.8%
51 | CCOC(=O)CSc1nc2cc(C(=O)NCC3CCCO3)ccc2c(=O)n1Cc1ccco1 (stereo not drawn) | -18.2%
52 | Cc1ccc(S(=O)(=O)NCCC(=O)NC2CCCC2)cc1 | 1.28%
53 | Cn1c(SCC(=O)N/N=C/C=C\c2ccco2)nc2ccccc21 | -13.7%
54 | COCCn1c(SCCN2CCCCC2)nc2ccccc2c1=O | -53.3%
55 | O=C(NC1CCCCC1)C1CCN(c2nnnn2-c2ccccc2)CC1 | 3.39%
56 | O=C(CN1CCN(CCC(=O)Nc2ccccc2F)CC1)Nc1ccc(F)cc1 | -78.3%
57 | CC(C)C(=O)Nc1ccc(C(=O)NNC(=O)NC2CCCCC2)cc1 | 21.9%
58 | CCOc1cc(NC(=O)c2ccccn2)c(OCC)cc1NC(=O)c1ccc(OC)cc1 | 3.95%
59 | Cc1cc(Cl)ccc1OCCCC(=O)N1CCOCC1 | -7.13%
60 | Clc1ccc2nc(C3CCN(Cc4nnnn4C4CCCCC4)CC3)[nH]c2c1 | -16.2%
61 | Cc1cc(C)nc(/N=C2\NC(=O)CC3C(=O)NCCN23)n1 (stereo not drawn) | 13.1%
62 | O=C(NCC1CCN(C(=O)c2cccc([N+](=O)[O-])c2)CC1)c1cccc([N+](=O)[O-])c1 | -5.98%
63 | Cn1c(N)c(C(=O)COC(=O)c2ccccc2NCc2ccco2)c(=O)n(C)c1=O | 9.3%
64 | Cc1nc(Nc2ccc3c(c2)OCCO3)c2c(C)c(C)sc2n1 | -8.61%
65 | N=c1c2c(ncn1CCCO)Oc1c(ccc3ccccc13)C2c1ccccc1 (stereo not drawn) | -20.5%
66 | COc1ccc(OCCC(=O)c2ccc(OC)cc2)cc1 | 4.68%
67 | Cc1c(C(C)(C)C)s/c(=N/S(=O)(=O)c2ccccc2)n1C | 12.6%
68 | CC(=O)N1CCN(CCN=CC2=C(O)CC(c3ccco3)CC2=O)CC1 (stereo not drawn) | 2.39%
69 | OCC1(Cc2ccc(Cl)cc2)CCN(CCCc2ccccc2)CC1 | -83.6%

Row | Compound | hERG current change (%, negative = inhibition) at 1uM
70 | Cl.Nc1ccc(N2CCN(CCCCN3C(=O)C4CCCN4C3=O)CC2)cc1.O (stereo not drawn) | 18.3%
71 | CCOC(=O)c1c(C)[nH]c(C(=O)N2CCN(C(=O)OCC)CC2)c1C | 7.64%
72 | CC(=O)Nc1ccc(-n2c(C)ccc2C)cc1 | 12.9%
73 | Cc1cnc(-c2nnc(N(C)C(=O)c3cccnc3)s2)cn1 | 10.2%
74 | COc1ccc(CC(O)CC2c3c(cc4c(c3OC)OCO4)CCN2C)cc1.Cl (stereo not drawn) | -51.8%
75 | COc1ccc(S(=O)(=O)Nc2ccc(NC(C)=O)cc2)cc1Cl | 10.3%
76 | COc1ccc(N2CCN(C(=O)c3ccc4c(=O)n(Cc5ccc6c(c5)OCO6)c(=O)[nH]c4c3)CC2)cc1 | 25%
77 | O=C(CSc1nnc(-c2ccccc2Br)o1)Nc1cccc2ccccc12 | 3.82%
78 | COC(=O)c1cc(Cl)cc(Cl)c1OS(=O)(=O)N(C)C | 1.43%
79 | COc1ccc(NC(=S)N(CCCN2CCOCC2)C(C)c2cc3cccc(OC)c3o2)cc1 (stereo not drawn) | 3.7%
80 | N#Cc1c(-c2ccccc2)cc(-c2ccc3c(c2)OCO3)[nH]c1=O | 11%
81 | COc1cc2ccccc2cc1C(=O)N(CCN(C)C)c1nc2c(OC)ccc(OC)c2s1.Cl | 14%
82 | CCOC(=O)CS(=O)(=O)c1ccc(O)cc1 | 26.2%
83 | O=C(O)CSc1nnc(SCc2cccc3ccccc23)s1 | 6.81%
84 | O=C(CSc1ncccn1)N1CCN(C(c2ccccc2)c2ccccc2)CC1 | 4.43%
85 | CN(C(=O)CSc1nnc(CNC(=O)c2ccccc2)o1)c1ccccc1 | 1.84%
86 | CCCCn1c(NC(=O)c2ccco2)c(C(=O)OCC)c2nc3ccccc3nc21 | -22%
87 | O=C(c1ccccc1F)N1CCN(c2ccc([N+](=O)[O-])c3ncccc23)CC1 | -38.7%
88 | Cc1ccc(Nc2nc(N)nc(CN3CCN(Cc4ccccc4)CC3)n2)cc1Cl | -24.5%
89 | Cc1cc(=O)[nH]c(SCC(=O)NCC2CCCCC2)c1C#N | 16%
90 | CCOC(=O)N1CCc2c(sc(NC(=O)CN3CCN(C)CC3)c2C(=O)Nc2ccccc2)C1 | -85.6%
